According to PubChem BioAssay AID1159580 (chemical genetic matrix, 2015):
“And” between values parts separate entries of the source, which are not always exact repeats. Equal entries are not always repeated. Among all 5,500 compounds or so, about 2,000 (36%) were called active. Inconclusive results (about 18%) are left out. Cut-off read from the data, not from the text of the source: active = normalized growth mostly below about 0.91 (no sharp cut-off); inconclusive = no clear call, values can overlap the other calls; inactive = mostly above about 0.92. Some of the results follow.

Assay: chemical genetic growth profiling, strain panel (AID 1159580);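 note: tested at 20 µM; growth read once vehicle control cultures reached saturation at 30 °C; 1 = growth at the plate median or of vehicle wells; lower values mean less growth of the strain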
Details: S. cerevisiae deletion strains, growth OD

COc1ccc(-c2cc(=O)c3ccccc3o2)cc1
normalized growth (locus YAL013W, strain DEP1, stronger effect = lower value): 0.682 (active)
normalized growth (locus YAL021C, strain ccr4, stronger effect = lower value): 0.888 (active)
normalized growth (locus YAL026C, strain drs2, stronger effect = lower value): 0.828 (active)
normalized growth (locus YAL030W, strain snc1, stronger effect = lower value): 0.905 (active)
normalized growth (locus YBL061C, strain skt5, stronger effect = lower value): 0.869 (active)
normalized growth (locus YBR009C, strain hhf1, stronger effect = lower value): 0.725 (active)
normalized growth (locus YBR021W, strain FUR4, stronger effect = lower value): 0.949 (inactive)
normalized growth (locus YBR023C, strain chs3, stronger effect = lower value): 0.811 (active)
normalized growth (locus YBR171W, strain sec66, stronger effect = lower value): 0.869 (active)
normalized growth (locus YBR229C, strain ROT2, stronger effect = lower value): 0.932 (inactive)
normalized growth (locus YBR231C, strain swc5, stronger effect = lower value): 0.857 (active)
normalized growth (locus YBR279W, strain paf1, stronger effect = lower value): 0.881 (active)
normalized growth (locus YCL011C, strain gbp2, stronger effect = lower value): 0.809 (active)
normalized growth (locus YCL016C, strain dcc1, stronger effect = lower value): 0.781 (active)
normalized growth (locus YCL029C, strain bik1, stronger effect = lower value): 0.753 (active)
normalized growth (locus YCL061C, strain MRC1, stronger effect = lower value): 0.833 (active)
normalized growth (locus YCL069W, strain vba3, stronger effect = lower value): 0.863 (active)
normalized growth (locus YCR088W, strain abp1, stronger effect = lower value): 0.926 (inactive)
normalized growth (locus YDL005C, strain med2, stronger effect = lower value): 0.919 (inactive)
normalized growth (locus YDL035C, strain GPR1, stronger effect = lower value): 0.656 (active)
normalized growth (locus YDL040C, strain nat1, stronger effect = lower value): 0.923 (active)
normalized growth (locus YDL074C, strain BRE1, stronger effect = lower value): 0.452 (active)
normalized growth (locus YDL101C, strain DUN1, stronger effect = lower value): 0.655 (active)
normalized growth (locus YDL185W, strain tfp1, stronger effect = lower value): 0.907 (inactive)
normalized growth (locus YDL192W, strain arf1, stronger effect = lower value): 0.685 (active)
normalized growth (locus YDR001C, strain nth1, stronger effect = lower value): 0.923 (inactive)
normalized growth (locus YDR069C, strain doa4, stronger effect = lower value): 0.926 (inactive)
normalized growth (locus YDR101C, strain arx1, stronger effect = lower value): 0.884 (active)
normalized growth (locus YDR137W, strain rgp1, stronger effect = lower value): 0.53 (active)
normalized growth (locus YDR159W, strain sac3, stronger effect = lower value): 0.998 (inactive)
normalized growth (locus YDR162C, strain NBP2, stronger effect = lower value): 0.274 (active)
normalized growth (locus YDR195W, strain ref2): 1.3 [resistant] (active)
normalized growth (locus YDR297W, strain sur2, stronger effect = lower value): 0.899 (active)
normalized growth (locus YDR318W, strain mcm21, stronger effect = lower value): 0.792 (active)
normalized growth (locus YDR334W, strain swr1, stronger effect = lower value): 0.943 (inactive)
normalized growth (locus YDR335W, strain msn5, stronger effect = lower value): 0.902 (active)
normalized growth (locus YDR388W, stronger effect = lower value): 0.807 (active)
normalized growth (locus YDR392W, strain spt3, stronger effect = lower value): 0.406 (active)
normalized growth (locus YDR502C, strain sam2, stronger effect = lower value): 0.757 (active)
normalized growth (locus YEL003W, strain gim4, stronger effect = lower value): 0.79 (active)
normalized growth (locus YEL037C, strain rad23, stronger effect = lower value): 0.904 (active)
normalized growth (locus YEL061C, strain CIN8 (second series), stronger effect = lower value): 0.904 (active)
normalized growth (locus YEL061C, strain CIN8, stronger effect = lower value): 0.672 (active)
normalized growth (locus YER015W, strain faa2, stronger effect = lower value): 0.904 (active)
normalized growth (locus YER016W, strain bim1, stronger effect = lower value): 0.918 (active)
normalized growth (locus YER110C, stronger effect = lower value): 0.927 (inactive)
normalized growth (locus YER111C, strain swi4, stronger effect = lower value): 0.881 (active)
normalized growth (locus YER155C, strain BEM2 (second series), stronger effect = lower value): 0.283 (active)
normalized growth (locus YER155C, strain BEM2, stronger effect = lower value): 0.734 (active)
normalized growth (locus YER167W, strain BCK2, stronger effect = lower value): 0.739 (active)
normalized growth (locus YFR010W, strain ubp6, stronger effect = lower value): 0.911 (inactive)
normalized growth (locus YGL078C, strain dbp3, stronger effect = lower value): 0.933 (inactive)
normalized growth (locus YGL086W, strain mad1, stronger effect = lower value): 0.762 (active)
normalized growth (locus YGL167C, strain pmr1, stronger effect = lower value): 0.894 (active)
normalized growth (locus YGL173C, strain kem1, stronger effect = lower value): 0.798 (active)
normalized growth (locus YGL227W, strain vid30, stronger effect = lower value): 0.92 (inactive)
normalized growth (locus YGL240W, strain doc1, stronger effect = lower value): 0.756 (active)
normalized growth (locus YGL248W, strain PDE1, stronger effect = lower value): 0.636 (active)
normalized growth (locus YGL253W, strain hxk2, stronger effect = lower value): 0.681 (active)
normalized growth (locus YGR135W, strain pre9, stronger effect = lower value): 0.747 (active)
normalized growth (locus YGR252W, strain gcn5, stronger effect = lower value): 0.824 (inactive)
normalized growth (locus YHR013C, strain ard1, stronger effect = lower value): 0.771 (active)
normalized growth (locus YHR027C, strain rpn1, stronger effect = lower value): 0.916 (active)
normalized growth (locus YHR030C, strain SLT2, stronger effect = lower value): 0.398 (active) and 0.992 (inactive)
normalized growth (locus YHR079C, strain IRE1 (second series), stronger effect = lower value): 0.887 (active)
normalized growth (locus YHR079C, strain IRE1, stronger effect = lower value): 1 (inactive)
normalized growth (locus YHR094C, strain hxt1, stronger effect = lower value): 0.939 (inactive)
normalized growth (locus YHR129C, strain ARP1, stronger effect = lower value): 0.661 (active)
normalized growth (locus YHR142W, strain chs7, stronger effect = lower value): 0.584 (active)
normalized growth (locus YHR200W, strain rpn10, stronger effect = lower value): 0.868 (active)
normalized growth (locus YIL066C, strain RNR3, stronger effect = lower value): 0.55 (active)
normalized growth (locus YIL073C, strain SPO22, stronger effect = lower value): 0.66 (active)
normalized growth (locus YIL125W, strain kgd1, stronger effect = lower value): 0.949 (inactive)
normalized growth (locus YIR030C, strain dcg1, stronger effect = lower value): 0.804 (active)
normalized growth (locus YJL092W, strain hpr5, stronger effect = lower value): 0.884 (active)
normalized growth (locus YJL095W, strain BCK1 (second series), stronger effect = lower value): 0.707 (active)
normalized growth (locus YJL095W, strain BCK1, stronger effect = lower value): 0.277 (active) and 0.975 (inactive)
normalized growth (locus YJL115W, strain asf1, stronger effect = lower value): 0.915 (inactive)
normalized growth (locus YJL129C, strain trk1, stronger effect = lower value): 0.916 (inactive)
normalized growth (locus YJL134W, strain LCB3, stronger effect = lower value): 0.928 (inactive)
normalized growth (locus YJL154C, strain vps35, stronger effect = lower value): 0.938 (inactive)
normalized growth (locus YJL164C, strain tpk1, stronger effect = lower value): 0.754 (active)
normalized growth (locus YJL166W, strain qcr8, stronger effect = lower value): 0.771 (active)
normalized growth (locus YJL168C, strain set2, stronger effect = lower value): 0.922 (active)
normalized growth (locus YJL187C, strain SWE1 (second series), stronger effect = lower value): 0.668 (active)
normalized growth (locus YJL187C, strain SWE1, stronger effect = lower value): 0.9 (active)
normalized growth (locus YJR043C, strain POL32, stronger effect = lower value): 0.724 (active)
